Screening results (PubChem)
EPAC1 ag = EPAC1 (human) agonism; O95398; EPAC1 agonist qHTS, biochemical assay; response scale: 100% = response to 6.5 mM cAMP; Potency, µM (doses to about 154 µM), inactives show top-dose activation, most hits filed as activators; actives 0.073% (n = 360,000); note: nearly all actives have a fitted effect of over 60% in size
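Read-out is the fluorescence drop as BODIPY-GDP leaves Rap1B (480 nm excitation, 540 nm emission), recorded every 5 minutes over 30 minutes. Reactions held 100 nM EPAC1, 250 nM Rap1B–BODIPY-GDP and 50 uM GDP, with 6.5 mM cAMP setting full activation.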
EPAC2 agonist = EPAC2 (human) agonism. Q8WZA2. EPAC2 activation, biochemical qHTS; response scale: 100% = 6.5 mM cAMP response. Potency, µM (titrated, usually from 154 µM), for the others: at the highest dose activation, usual class: activators. actives 0.079% (n = 360,000). AID 720711; note: nearly all actives have a fitted effect of over 50% in size
Target sequence (Q8WZA2 whole entry, looked up): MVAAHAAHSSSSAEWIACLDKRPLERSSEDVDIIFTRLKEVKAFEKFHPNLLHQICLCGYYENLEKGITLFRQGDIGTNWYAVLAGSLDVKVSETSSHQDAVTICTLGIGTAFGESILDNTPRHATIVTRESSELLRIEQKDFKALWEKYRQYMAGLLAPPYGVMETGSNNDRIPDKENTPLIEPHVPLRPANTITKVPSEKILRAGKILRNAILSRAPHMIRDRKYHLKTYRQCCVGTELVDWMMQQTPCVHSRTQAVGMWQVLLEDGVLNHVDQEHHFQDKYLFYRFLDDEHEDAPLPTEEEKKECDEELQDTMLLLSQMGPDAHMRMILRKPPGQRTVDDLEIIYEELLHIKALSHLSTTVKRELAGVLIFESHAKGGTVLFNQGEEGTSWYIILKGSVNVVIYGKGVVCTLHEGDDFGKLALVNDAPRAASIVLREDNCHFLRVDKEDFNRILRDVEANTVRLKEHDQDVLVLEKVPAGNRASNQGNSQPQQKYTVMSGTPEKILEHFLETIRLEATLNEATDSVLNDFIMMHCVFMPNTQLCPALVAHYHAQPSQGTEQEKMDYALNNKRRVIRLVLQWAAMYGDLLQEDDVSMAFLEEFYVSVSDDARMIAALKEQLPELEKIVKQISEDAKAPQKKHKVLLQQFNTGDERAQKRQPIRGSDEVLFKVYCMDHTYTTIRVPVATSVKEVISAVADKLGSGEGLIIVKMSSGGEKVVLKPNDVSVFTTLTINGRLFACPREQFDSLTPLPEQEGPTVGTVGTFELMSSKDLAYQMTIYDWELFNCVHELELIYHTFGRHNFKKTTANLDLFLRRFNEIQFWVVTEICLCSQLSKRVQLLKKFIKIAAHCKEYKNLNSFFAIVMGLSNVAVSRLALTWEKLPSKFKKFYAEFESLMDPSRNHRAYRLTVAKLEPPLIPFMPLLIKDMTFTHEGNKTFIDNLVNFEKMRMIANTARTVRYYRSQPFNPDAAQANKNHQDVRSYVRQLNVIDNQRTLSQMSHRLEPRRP
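In this primary screen, activation is scored as increased exchange of BODIPY-GDP from Rap1B by 100 nM EPAC2, with 50 uM GDP as competitor. Signal is normalized to the 6.5 mM cAMP agonist control.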
EPAC1 antagonist = antagonists of human EPAC1; O95398; EPAC1 GEF assay, Rap1b-BODIPY-GDP exchange fluorescence; Potency, µM (doses to about 115 µM), for the others: top-dose activity change, negative = inhibition, hits mostly inhibitors; actives 0.14% (n = 360,000); AID 720709;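 note: plate controls were vehicle for no effect and positive control for full effect; nearly all actives have a fitted effect of over 50% in size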
EPAC2 antagonist = EPAC2 (human) antagonism | Q8WZA2 | EPAC2 GEF exchange of Rap1B-BODIPY-GDP, fluorescence | Potency, µM (doses to about 114 µM), without a hit: at the highest dose activity, negative = inhibition, actives largely listed as inhibitors | actives 0.18% (n = 360,000) | AID 720708; note: % is set by controls: 0 for no effect and ±100 for the full control effect; nearly all actives have a fitted effect of over 45% in size
TDP1 block = TDP1 (human) enzyme inhibition | actives 0.28% (n = 350,000) | Q9NUW8 | Potency, µM (highest dose often 130 µM), for the others: at the highest dose activity change, negative = inhibition, most hits filed as inhibitors | recombinant TDP1, AlphaScreen DNA substrate cleavage | AID 485290; note: % is set by controls: 0 for no effect and ±100 for the full control effect; nearly all actives have a fitted effect of over 40% in size
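Signal: AlphaScreen proximity between streptavidin donor and anti-FITC acceptor beads on intact substrate. Reaction: Tdp1 1 nM, substrate 15 nM final, 5 min RT after 15 min compound preincubation.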
ERG Ets-DNA blk = ERG Ets/DNA interaction inhibition | P11308 | AID 624246 | fluorescence polarization, His-ERG Ets domain / labelled DNA | Potency, µM (top dose mostly 76.9 µM), for the others: top-dose FP activity, negative = inhibition, usual class: inhibitors | actives 0.028% (n = 370,000); active = well fitted inhibition curve with a large enough effect in the polarisation, with a control signal flat; inconclusive = small, poorly fitted or top-dose-only effect, or effect the other way, or a change in a side signal; inactive = no such curve, though single readings can be large or run the other way; the % refers to the polarisation;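 note: polarization taken with two DNA probes labelled with fluorescein and Texas red; % of control where 0% means no effect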
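His-tagged ERG Ets domain (1 uM in the protein solution; 300mM KCl, 50mM Tris-HCl, 1mM EDTA, 1mM DTT, pH 7.5) received compound, then a probe mix of 5 nM fluorescein-DNA and 100nM Texas-615-DNA. Fluorescence polarization was read for both dyes.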
Starred values were filed as active, the others as inactive; i = inactive; ? = inconclusive; / = not tested or not shown; [ ] = remark or other dose. The list is not random: actives were taken first. Their share in the collection is about 0.54%. Unless noted, calls come from the whole dose curve; as a rule, active = well fitted curve in the direction sought with a large enough effect; inconclusive = small, poorly fitted or top-dose-only effect, or another doubt; inactive = no such curve, though single readings can be large; an effect the other way counts as inactive or inconclusive. Potency is the fitted concentration of half-maximal effect.

SMILES | EPAC1 ag | EPAC2 agonist | EPAC1 antagonist | EPAC2 antagonist | TDP1 block | ERG Ets-DNA blk
Cc1cc(C=O)c(C)n1-c1cc(C(=O)O)cc(C(=O)O)c1 | 11.2% | 0.3% | 12.4% | 20.7% | -2.4% | -10.1%
COc1ccc(S(=O)(=O)N2CCC[C@H]2C(=O)N2CCC[C@H]2C(=O)NCc2ccccc2)cc1C | -9.8% | 1.2% | 20.4% | 47.4µM* | / | /
CCOc1ccc(/C=C2/SC(=S)N(CCC(=O)Nc3ccc(C(=O)O)cc3)C2=O)cc1 | -17.6% | 8.8% | 0.1% | 4.4% | 10µM* | 8.7%
NC(=O)c1cc[n+](CC2=C(C(=O)[O-])N3C(=O)[C@@H](NC(=O)Cc4cccs4)[C@@H]3SC2)cc1 | / | / | / | / | 15.8µM* | /
Cc1c(Br)c(O)c(Br)c(O)c1/C=N/n1c(-c2ccccc2)n[nH]c1=S | 4.2% | 9.1% | 56.2µM* | -12.9% | / | 8.1%
COc1ccccc1NC(=O)CN1CCCCCC1 | 6.8% | 5.7% | -4.9% | 0.5% | 0.4% | 12.1%
O=c1cc(-c2cc3ccccc3o2)c2cc(O)ccc2o1 | -9.4% | 4.8% | -4.2% | 1.5% | 50.1µM* | -1.9%
Cc1ccc(NS(=O)(=O)c2ccc3[nH]c(=O)[nH]c3c2)cc1C | / | / | / | / | 1.4% | /
Cc1ccc(F)c(NC(=O)/C(C#N)=C(\O)c2ccc(C(C)(C)C)cc2)c1 | -10.8% | -35.1% | 56.2µM* | -22.8%[57.1 µM] | 3.6% | -11.6%
Cc1cc2c(=Cc3ccc(N(C)C)cc3)c3ccccc3n2[n+]1C | -1.9% | -3.2% | -18.6% | -27.7% | / | /
COc1cc2sc3ccc(C#Cc4ccccn4)cc3c(=O)c2cc1OC | -24.0% | 9.5% | -23.5% | 13.4% | / | 2.0%
CCOc1ccccc1NC(=O)Nc1ccc2c(c1)OCO2 | -6.1% | 10.3% | -2.6% | -5.1% | 8.1% | -4.4%
CS(=O)(=O)c1ccc(C(=O)OCC(=O)NCC2CCCO2)cc1[N+](=O)[O-] (configuration not stated) | / | / | / | / | 1.0% | /
O=C1c2cccc3cc([N+](=O)[O-])cc(c23)C(=O)N1/N=C/c1ccc(O)cc1O | 4.7% | -0.1% | 79.4µM* | -2.2% | 5.0% | 17.5%
N#Cc1nc(N)nc(N2CCCCC2)n1 | / | / | / | / | -0.2% | /
CSCC[C@H](NC(=O)[C@H](CC(C)C)NC(=O)[C@H](CO)NC(=O)[C@H](CCC(=O)O)NC(=O)[C@H](CC(C)C)NC(=O)[C@H](Cc1ccc(O)cc1)NC(=O)[C@H](CCCCN)NC(=O)[C@H](CCCCN)NC(=O)[C@H](C)NC(=O)[C@H](CO)NC(=O)[C@H](CC(C)C)NC(=O)[C@H](CCC(N)=O)NC(=O)CNC(=O)[C@H](CC(C)C)NC(=O)[C@H](CC(C)C)NC(=O)[C@H](CCCCN)NC(=O)[C@H](CO)NC(=O)[C@H](Cc1ccccc1)NC(=O)[C@H](CC(=O)O)NC(=O)[C@H](CO)NC(=O)[C@@H](NC(=O)[C@H](Cc1ccccc1)NC(=O)[C@@H](NC(=O)CNC(=O)[C@H](CC(=O)O)NC(=O)[C@H](C)NC(=O)[C@@H](N)Cc1cnc[nH]1)C(C)C)[C@@H](C)O)C(N)=O | / | / | / | / | 12.8% | /
COC(=O)C1(Cc2ccccc2)NC(c2ccc(F)cc2)C2C(=O)N(C)C(=O)C21 (configuration not stated) | -7.7% | 7.94µM* | 11.3% | -2.3% | -1.7% | -7.7%
O=[S+]([O-])(/C=C/c1nc(Nc2cc(F)cc(F)c2)c2ncn(CC(F)F)c2n1)c1ccccc1 | / | / | / | / | 0.0% | /
CNCCN(C)c1nc(-c2cccs2)nc2ccccc12 | / | / | / | / | -2.7% | /
CN(CC(=O)Nc1ccc(Cl)c(C(F)(F)F)c1)C(=O)Cn1cc([N+](=O)[O-])ccc1=O | -7.8% | 1.8% | -5.5% | -1.7% | 0.3% | 25.1µM*
O=C(OCC#CCSc1nnc(-c2cccc3ccccc23)o1)c1ccc(F)cc1F | / | / | / | / | -6.7% | /
O=C(OCc1cc(=O)n2ccsc2n1)c1ccccc1NCCO | -3.4% | -0.7% | ? | 8.4% | 44.7µM* | 8.9%
CN(C)C(=O)c1ccc(NC(=O)c2cc(-c3ccco3)nc3ccccc23)cc1 | -13.6% | -0.1% | -14.4% | 10.5% | 2.2% | 11.2%
Cc1ccc(NC(=O)COc2cccc(/C=C3\SC(=S)N(CCC(=O)O)C3=O)c2)cc1Cl | ? | -8.1% | 50.1µM* | 33.6% | / | 17.8%
CC(C)[C@H](NS(=O)(=O)c1cccc(Cl)c1)C(=O)OCC(=O)NC(=O)CN1CCCC1=O | 3.7% | 6.8% | -6.6% | 3.9% | 25.1µM* | -4.4%
SMILES | EPAC1 ag | EPAC2 agonist | EPAC1 antagonist | EPAC2 antagonist | TDP1 block | ERG Ets-DNA blk
O=C(N1CCc2ccc(S(=O)(=O)N3CCN(S(=O)(=O)c4ccc5c(c4)OCCO5)CC3)cc2C1)C(F)(F)F | / | / | / | / | 0.5% | /
CN1\C(=C/C=C/C=C/C=[N+](C)C)C(C)(C)c2ccccc21 | 56.2µM* | 14.5% | -10.2% | -28.3% | 10.3% | /
N#Cc1nc(NCCO)nc(Nc2ccccc2)n1 | / | / | / | / | 20.3% | /
CCCN(S(=O)(=O)c1ccccc1F)S(=O)(=O)c1ccccc1Br | 3.2% | 10.5% | -0.4% | -3.2% | 89.1µM* | 1.8%
CCc1oc2ccccc2c1C(=O)c1cc(Br)c(O)c(Br)c1 | -10.5% | -10.8% | ? | 10µM* | 5.8% | 6.6%
CC1(C)CC(=O)C2=C(C1)NC(Nc1nc3ccccc3o1)=NC2c1ccccc1 (configuration not stated) | / | / | / | / | -1.6% | /
CCCN1C(=O)/C(=C/C=C2\N(CC)c3ccccc3C2(C)C)SC1=S | 22.5% | -11.9% | 16.6% | 21.3% | 7.8% | 84.1%
O=C(Nc1ccccc1)c1ccc(-n2nncc2-c2ccccc2)cc1 | / | / | / | / | 1.9% | /
N#C/C(=C\c1ccc(N2CCOCC2)o1)c1nc2ccccc2[nH]1 | 63.1µM* | 50.1µM* | -16.8% | 5.6% | 12.1% | ?
O=C1CCCC2=C1C1(CCCC1)N=C(Nc1nc3cc(Cl)ccc3o1)N2 | / | / | / | / | 0.4% | /
O=C(N/N=C\c1ccccc1O)c1ccccc1O | / | / | / | / | 31.6µM* | /
O=C(N/N=C/c1ccc(F)cc1)c1cc(-c2ccco2)nc2ccccc12 | 0.0% | -10.8% | 79.4µM* | 9.6% | / | -4.9%
Cc1ccc(N=C2NC(=O)/C(=C/C=C/c3ccco3)S2)cc1 | -11.6% | -2.7% | 56.2µM* | 19.9% | -5.6% | 12.2%
CN1/C(=C/C=C(C#N)C#N)C(C)(C)c2ccccc21 | 9.1% | 112µM* | -1.3% | 228.4% | 9.0% | 17.5%
CCOC(=O)c1ccc(CNc2ncnc3nc[nH]c23)cc1 | / | / | / | / | 2.9% | /
O=C(NC1(O)C(=O)c2ccccc2C1=O)c1ccc(C(F)(F)F)cc1 | 0.8% | 23.9% | 35.5µM* | ? | -1.9% | 4.4%
COc1cc2c(cc1OC)C(c1ccccc1)N(C(=O)c1ccco1)CC2 (configuration not stated) | -4.2% | 14.8% | -29.7% | 10µM* | -7.8% | -4.1%
COc1cccc2sc3cc(C#Cc4ccccn4)ccc3c(=O)c12 | -13.0% | -1.6% | -13.6% | 8.0% | 44.7µM* | -1.4%
COc1ccc(O)c(-c2nc3ccccc3c(=O)n2Cc2ccccc2)c1 | / | / | / | / | 1.6% | /
